# Bioassay records as filed in PubChem.
# GFP derepression – epigenetic GFP locus derepression in mouse cells; mouse C127i GFP locus derepression, cytometry, 30 h; Potency, µM (titrated, usually from 46.1 µM), for the others: top-dose GFP derepression (activation); hit rate 0.09% among 68,000; AID 597; further: % of control where 0% means no effect
#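 Derepression screen: silenced CMV-GFP reporter in murine C127i cells, 30 h compound incubation at 37 C, washed cells imaged by laser-scanning cytometer to enumerate GFP-expressing objects of 20 to 120 um.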
# Ub-GFP proteasome – proteasome inhibitors stabilizing ubiquitin-GFP reporter. Ubiquitin-GFP reporter cells, proteasome inhibition, GFP fluorescence; response scale: untreated = 0%, 10 µM MG-132 = 100%. Potency, µM (titrated, usually from 45.9 µM), for the others: at the top dose activation (GFP accumulation), most hits filed as activators. 67,000 tested, under 10 active; active means well fitted activation curve with a large enough effect, not every such curve was filed as active; inconclusive means small, poorly fitted or top-dose-only effect, or another doubt; inactive means no such curve, though single readings can be large or run the other way; further: potency means the concentration at half of the fitted maximal effect
#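 GFP accumulation read-out: laser plate cytometry counting ubiquitin(G76V)-GFP-expressing U2OS cells after 4 hr compound exposure at 37 °C. Titrations spanned 46 uM to 2.9 nM; 0% = basal, 100% = 10 uM MG-132; concentration-response curves fitted.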
# GBA activity – human lysosomal glucosylceramidase modulation; purified enzyme, resorufin glucoside fluorescence (screen aimed at inhibitors), 20 min; Potency, µM; P04062; hit rate 1.1% among 48,000; in the data active means potency below about 15 µM; inconclusive means mostly about 16 µM to 33 µM;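 further: potency means the concentration at half of the fitted maximal effect; the screen sought inhibitors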
#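 Compounds titrated against 0.2 nM normal enzyme, 30 uM resorufin beta-D-glucopyranoside substrate, citrate/phosphate buffer with taurocholate and tween-20, pH 5.9. Reaction ran 20 min at room temperature; fluorescence (Ex 548/Em 600) gave AC50.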
# Hsp90 Hop PPI – changes Hsp90-Hop TPR2A binding signal, up or down. AlphaScreen TPR2A-His6 binding biotin-Hsp90 C-terminal peptide. Potency, µM (titrated, usually from 57 µM), for inactives: at the top dose activity change, negative = inhibition. hit rate 0.44% among 71,000. AID 595; active means well fitted curve in either direction with a large enough effect; inconclusive means small, poorly fitted or top-dose-only effect, or another doubt; further: potency means the concentration at half of the fitted maximal effect; on the % scale 0 is the no-effect control and ±100 the full control effect
# USP2a inh – blocks human ubiquitin-specific protease USP2a | O75604 | Potency, µM (doses to about 38.3 µM), without a hit: at the highest dose activity change, negative = inhibition, most hits filed as inhibitors | AID 927 | USP2a enzymatic assay, qHTS inhibition | hit rate 0.1% among 60,000; further: potency means the concentration at half of the fitted maximal effect; nearly all actives have a fitted effect of over 60% in size
# Target sequence (O75604 whole entry, looked up): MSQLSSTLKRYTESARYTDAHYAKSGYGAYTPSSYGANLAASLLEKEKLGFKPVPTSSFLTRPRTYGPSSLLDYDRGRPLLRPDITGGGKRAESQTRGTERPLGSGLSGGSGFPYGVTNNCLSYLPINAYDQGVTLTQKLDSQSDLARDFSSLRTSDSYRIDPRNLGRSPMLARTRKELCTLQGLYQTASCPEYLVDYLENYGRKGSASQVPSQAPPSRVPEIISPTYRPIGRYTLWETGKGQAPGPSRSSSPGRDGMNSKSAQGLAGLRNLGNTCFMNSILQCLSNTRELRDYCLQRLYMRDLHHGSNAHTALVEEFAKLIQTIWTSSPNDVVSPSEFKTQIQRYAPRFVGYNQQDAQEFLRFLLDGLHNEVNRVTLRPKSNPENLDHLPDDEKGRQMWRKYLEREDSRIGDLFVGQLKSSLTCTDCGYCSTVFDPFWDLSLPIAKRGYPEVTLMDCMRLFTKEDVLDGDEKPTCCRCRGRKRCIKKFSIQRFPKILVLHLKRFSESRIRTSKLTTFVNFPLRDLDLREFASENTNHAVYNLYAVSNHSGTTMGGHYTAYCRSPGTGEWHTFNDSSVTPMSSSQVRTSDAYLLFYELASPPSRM
#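 Coupled readout: USP2-cleaved Ub-PLA2 (20nM final) turns over NBD C6-HPC (20uM final), Ex 460nm/Em 535nm after 2.5 h, time-zero read flagging artifacts. Enzyme (20nM final, pH 8.0 Tris) given 30 min RT with compound first; NEM defines full inhibition.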
# HBB splice mod – hemoglobin beta splicing modulation; hit rate 0.06% among 65,000; Potency, µM (highest dose often 46.1 µM), for inactives: top-dose activation, hits mostly activators; HBB splicing reporter cell assay, activation; EGFP reporter with mutant IVS2-654 intron; response scale: normalised to 500 nM splice-correcting PNA; further: potency means the concentration at half of the fitted maximal effect; 0% is about no effect
#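 HeLa cells stably expressing EGFP interrupted by mutant beta-globin intron 2 (IVS2-654), 500/well in 2% FCS. Treated with compound for 2 days at 37C. Splicing correction scored as total well GFP intensity (488 nm excitation, 500-520 nm emission); 500 nM antisense PNA served as control.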
# Numbers without * were called inactive; i = inactive; ? = inconclusive; · = no result given; [ ] = another dose, or the depositor's remark. In the library only some 1.1% were active in any assay of this set; here they are far more common. Unless noted, the call rests on the fitted dose curve; in most records, active means well fitted curve in the direction sought with a large enough effect; inconclusive means small, poorly fitted or top-dose-only effect, or another doubt; inactive means no such curve, though single readings can be large; an effect the other way counts as inactive or inconclusive.
SMILES,GFP derepression,Ub-GFP proteasome,GBA activity,Hsp90 Hop PPI,USP2a inh,HBB splice mod
CCC(CC)C(=O)Nc1cccc(C(=O)N2CCOCC2)c1,6%,4%,>77,0%,4%,0%
COC(=O)/C(=C1/Oc2cc(C)oc(=O)c2S1)C(F)(F)F,10µM*,·,·,·,·,·
COc1cc(/C=C(/C#N)c2ccc(F)cc2)ccc1OCc1ccc(C(=O)O)o1,-3%,-2%,>77,-7%,15%,-1%
N.N.N.N.N.N.N.N.N.N.N.N.N.N.O.O.[Ru].[Ru].[Ru],-2%,-1%,·,16µM*,?,-1%
CN(C)c1ncc2nc(-c3ccccc3)c(=O)n(C3CC3)c2n1,-3%[9.22 µM],3%,·,20µM*,-4%,2%
COc1cccc(Nc2ncc3nc(-c4cccs4)c(=O)n(-c4ccccc4)c3n2)c1,4µM*,?,·,-10%,77%,10µM*
Cn1c(C[C@@H](O)c2nc3ccccc3n2C)nc2ccccc21,6%[9.22 µM],0%[9.17 µM],·,-2%[11 µM],·,1%[9.22 µM]
CCOC(=O)CC(=O)CSc1nc2c(c(C)c1C#N)CCC2,4%,-3%,·,2%,-1%,8%[0.369 µM]
CCc1nnc(NC(=O)CSc2nnc(CNc3cccc(C)c3)n2-c2ccccc2)s1,0%,1%,11*,-9%,24%,·
CCOC(=O)N1CC=C2C(C#N)=C(N)C(C#N)(C#N)[C@H](c3ccc(OCC)c(OCC)c3)[C@H]2C1,-2%,·,>77,-4%,9%,0%[0.369 µM]
C=CC[C@@H]1C=C[C@H](O/N=C(\C)CCN2CCc3nc(CC)c(CC)cc3C2)[C@H](CO)O1,·,·,·,·,·,1%[9.22 µM]
CC(C)C[C@@H](CC(=O)N[C@@H](CCCN)CC(=O)N[C@@H]1CCNC[C@H]1C(=O)N[C@H](CC(=O)N[C@@H](CCC(=O)O)CC(=O)O)Cc1ccccc1)NC(=O)[C@@H]1CCCC[C@H]1N,·,·,·,-17%,·,3%
O=C(OCC1OC(OC(=O)c2cc(O)c(O)c(OC(=O)c3cc(O)c(O)c(O)c3)c2)[C@@H](OC(=O)c2cc(O)c(O)c(OC(=O)c3cc(O)c(O)c(O)c3)c2)C(OC(=O)c2cc(O)c(O)c(OC(=O)c3cc(O)c(O)c(O)c3)c2)C1OC(=O)c1cc(O)c(O)c(OC(=O)c2cc(O)c(O)c(O)c2)c1)c1cc(O)c(O)c(OC(=O)c2cc(O)c(O)c(O)c2)c1 (stereo partly drawn),·,·,·,·,1µM*,·
O=C(CN(C(=O)CNS(=O)(=O)c1ccccc1)c1ccc2c(c1)OCCO2)NC1CCCCC1,0%,1%,12*,-2%,13%,·
CCNc1ncc2nc(-c3cccs3)c(=O)n(-c3ccccc3)c2n1,8%[9.22 µM],?,·,-7%,137%,13µM*
Cc1cccc(-c2noc(CCC(=O)NCc3ccccc3)n2)c1,0%,8%,>77,4%,9%,2%[1.84 µM]
CC(=O)O[C@]1(C)CC[C@]23CC1C(C)(C)C2CC[C@@H]3C (stereo partly drawn),·,·,·,·,-9%,·
Cc1ccc(S(=O)(=O)Nc2ccc(C(=O)Nc3cc(C)on3)cc2)cc1,3%,2%,0.16*,-3%,8%,1%
COc1ccc(NC(=O)C2CCN(c3cc(C)nc(-c4ccccc4)n3)CC2)cc1,1%,-2%,13*,-3%,31%,0%[57.5 µM]
COc1ccc(N2CCN(Cc3cc(=O)oc4cc(C)c(Cl)cc34)CC2)cc1,-2%,0%,5.3*,-6%,24%,0%[57.5 µM]
CSCc1nnc(NC(=O)c2ccc(S(=O)(=O)N(CC(C)C)CC(C)C)cc2)o1,11%,-8%,6.8*,-25%,34%,-1%
COc1ccc(Nc2nc(N)nc(CN3CCc4ccccc4C3)n2)cc1,5%,4%,·,?,·,0%
OCCN1CCN(C(c2cccs2)c2ccc3cccnc3c2O)CC1 (stereo not drawn),2%,6%,i,32µM*,30%,4%[0.369 µM]
CCOC(=O)c1c(C)[nH]c(C(=O)Nc2ccc3c(c2)OCO3)c1C,-3%,-4%,13*,-16%,24%,-4%
COc1ccc(Oc2ncc3nc(-c4cn(C)c5ccccc45)c(=O)n(C)c3n2)cc1,-2%[9.22 µM],9%,·,-5%,-18%,1%
SMILES,GFP derepression,Ub-GFP proteasome,GBA activity,Hsp90 Hop PPI,USP2a inh,HBB splice mod
O=C(N/N=C1/C[C@@H](O)[C@@H](O)[C@@H]2[C@@H]3C(=O)N(C4CCCCC4)C(=O)[C@H]3CC[C@H]12)OCc1ccccc1,·,·,·,·,·,0%[9.22 µM]
CCCCCn1c(N)c(C#N)c2nc3ccccc3nc21,0%,·,2.7*,26%,19%,1%[0.369 µM]
Oc1ccc(Cc2nccc3cc(O)c(O)cc23)cc1O,-1%[9.22 µM],1%[9.17 µM],·,-7%[11 µM],·,-1%[9.22 µM]
O=c1[nH]c(SCc2ccc(F)cc2)nc2c1cnn2-c1ccc(F)cc1,·,-11%,·,1%,·,0%
Cc1ccc(S(=O)(=O)Oc2ccc(N=Nc3ccc(-c4ccc(N=Nc5c(O)ccc6cc(S(=O)(=O)O)cc(S(=O)(=O)O)c56)c(C)c4)cc3C)cc2)cc1,·,·,·,0.05µM*,·,1%
COC(=O)NC(c1ccc(Cl)cc1)C(C(C)=O)C(=O)OC (stereo not drawn),·,·,·,·,·,1%[9.22 µM]
Cc1nnc(NC(=O)c2ccc(S(=O)(=O)N(C)Cc3ccccc3)cc2)o1,2%,2%,14*,?,25%,-1%
CN1CCN(c2ncc3nc(-c4ccc(F)cc4)c(=O)n(C4CC4)c3n2)CC1,5%[9.22 µM],3%,·,-1%,10µM*,0%
O=C(CCCCCn1c(=S)[nH]c2cc3c(cc2c1=O)OCO3)N1CCN(C2CCCCC2)CC1,4%,2%,0.9*,-6%,32%,5%[0.369 µM]
COc1ccc(-c2cc(C(=O)N3CCN(c4ccccn4)CC3)c3ccccc3n2)cc1,0%,-7%,>77,-9%,26%,1%
CC(=O)OCC1OC(c2ccccc2)C(OC(C)=O)C(OC(C)=O)C1OC(C)=O (stereo not drawn),2%,-3%,·,-4%,4%,-3%
CCc1nnc(NC(=O)CSc2nnc(Cc3ccccc3)n2-c2ccccc2)s1,-1%,0%,?,-5%,10%,-1%
COc1cccc(N2CCN(Cc3nc(N)nc(N4CCCc5ccccc54)n3)CC2)c1,0%,3%,11*,-12%,33%,0%
CCc1c(C)sc(NC(=O)c2cccs2)c1C(=O)OC(C)C,0%,-6%,·,25µM*,·,-1%
COCCN(CCOC)S(=O)(=O)c1ccc(C(=O)Nc2nnc(C)o2)cc1,6%,2%,>77,?,1%,0%
COc1ccc(CNc2nc(-c3cccc(C#N)c3)nc3ccccc23)c(OC)c1,5%[9.22 µM],-3%,·,1%,174%,1%
c1ccc(N2CCN(c3nc(NCc4ccco4)c4ccccc4n3)CC2)cc1,3%[20.6 µM],·,·,·,·,·
COc1ccc(-n2c(=O)c(-c3cccs3)nc3cnc(Nc4ccccc4)nc32)cc1,-3%[9.22 µM],20%,·,-4%,48%,10%
CCOC(=O)c1c(NC(=O)c2cccs2)sc2c1CCCC2,7%,6%,·,11%,·,0%
CC(C)(CC(=O)Nc1ccccc1)C(=O)O,1%[9.22 µM],-7%[9.17 µM],·,-3%[11 µM],·,3%[9.22 µM]
C=CCOC(=O)C(C(C)=O)C(NC(=O)OC)c1ccc(Cl)cc1 (stereo not drawn),·,·,·,·,·,3%[9.22 µM]
COC(=O)c1ccc(CSc2nc3c(cnn3-c3ccc(C)c(C)c3)c(=O)[nH]2)o1,-1%,3%,14*,-3%,2%,-1%
Cc1cc(C)c2c(CN3CCN(C)CC3)cc(=O)oc2c1,0%,-5%,i,?,-1%,6%
